The results in this text go back to PubChem BioAssay AID686979 (National Center for Advancing Translational Sciences (NCATS), 2013).

In all, about 420,000 compounds went through this assay and about 50,000 (12%) were called active. About 26% were inconclusive and are not listed. For the sample, actives were picked, then their nearest neighbours and some compounds at random. Unmarked numbers belong to inactive results. Calls follow the shape of the dose curve; as a rule, active = well fitted inhibition curve with a large enough effect; inconclusive = small, poorly fitted or top-dose-only effect; inactive = flat fitted curve, though single readings scatter.
% is scaled to controls: 0 for no effect and ±100 for the full control effect; potency is read from the fitted curve at half-maximal effect.

The test is described as follows: qHTS for Inhibitors of human tyrosyl-DNA phosphodiesterase 1 (TDP1): qHTS in cells in presence of CPT. Also: nearly all actives have a fitted effect of over 55% in size. The settings on record: chicken DT40 Tdp1-/-;hTDP1 cells + 20 nM CPT, ATP luminescence, 48 h; series mostly up to 46.2 µM; activity change, negative = growth inhibition: at the top concentration. The procedure, abridged:
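Chicken DT40 Tdp1-/- cells complemented with human TDP1, 400 cells/well, exposed to compounds plus 20 nM camptothecin for at least 48 h at 37 C; viability read as ATP content by CellTiter-Glo luminescence.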
In general terms: Quantitative high-throughput screening tests each substance at several concentrations.
As for `COc1ccccc1CNC(=O)CS(=O)(=O)c1cccc2nsnc12`, the “activity change, negative = growth inhibition” value is -18.4%. On to `COc1ccc(CCn2c(=N)c(C(=O)NCc3ccco3)cc3c(=O)n4cccc(C)c4nc32)cc1`, for which the Potency is 20.6 µM (active). In the case of `CN(Cc1ccccc1)C(=O)COc1ccccc1`, the “activity change, negative = growth inhibition” value is -19.8%. `COc1ccc(Cc2nnc(SC)[nH]c2=O)cc1`: the Potency is 12.6 µM (active). Same read-out and setting: under `CC(=O)c1c(C)[nH]c(C(=O)N2CCN(S(=O)(=O)c3ccc(F)c(F)c3)CC2)c1C` stands 0.231 µM (active).

In the case of `Cc1cc(CNC(=O)c2cccc([N+](=O)[O-])c2)c2ccccc2n1`, the “activity change, negative = growth inhibition” value was -21.3%. Still for that read-out and setting: under `C#CCNc1ccc(C(=O)OCC)cc1` stands 1.67%. Same read-out and setting: the same measure for `C=CCn1c(=O)c(C(=O)Nc2ncccc2O)c(O)c2ccccc21`: 20.6%; for `Cc1ccc(NC(=S)NCCN2CCOCC2)cc1`: 9.2%; for `O=C(/C=C/c1ccc(F)cc1)NCCNC(=O)/C=C/c1ccc(F)cc1`: -1.15%.

On to `CCN1CCN(CCNC(=O)c2ccc3c(c2)NC(=O)/C(=C\c2cccc(Cl)c2)S3)CC1`, for which the Potency is 23.1 µM (active). In the case of `O=C(C[C@H]1CC[C@@H](NC(=O)c2ccncc2)[C@@H](CO)O1)NCC1CC1`, the “activity change, negative = growth inhibition” value was 17.7%. `Cc1ccc(NC(=O)[C@H](Cc2ccccc2)NC(=O)C2CCNCC2)cc1`: the “activity change, negative = growth inhibition” value was -4.44%. With `Cc1cc(C)c(NC(=O)CSc2nc3nccnc3c(=O)n2CCc2c[nH]c3ccccc23)c(C)c1`, the “activity change, negative = growth inhibition” value was 7.65%. Same read-out and setting: under `Cc1ccccc1Nc1nnc(C)c(=O)[nH]1` stands -4.01%; under `O=[N+]([O-])c1ccccc1OCCCCN1CCCCC1`, -1.52%. Take `O=C(Cc1ccc(Cl)cc1)NC1CCS(=O)(=O)C1` (stereo not given): the “activity change, negative = growth inhibition” value is -2.99%. The same measure, in the same setting: the same measure for `Cn1c(=N)n(CC(O)c2ccccc2)c2ccccc21` (stereo not given): -9.01%; for `CC(NC(=O)CC1SC(N)=NC1=O)c1ccccc1` (stereo not given): -7.27%; for `COc1ccc(/C=C2\N=C3CCCN3C2=O)cc1`: -10.1%.

With `CCOc1nc(NCCN2CCOCC2)nc(Nc2ccc(C)cc2)n1`, the “activity change, negative = growth inhibition” value is -12.3%. On the same count and under the same terms, under `O=C(c1cc(-c2ccc(O)cc2)on1)N1CCCc2ccccc21` stands -19.2%; under `COc1cc2[nH]c(=S)n(Cc3ccc(F)cc3)c(=O)c2cc1OC`, -26.5%.

As to `CC1C(=O)N(Cc2ccccc2)c2ccccc2N1C(=O)c1ccccc1` (stereo not given), the Potency was 23.1 µM (active).

Turning to `CCOc1ccc(C2/C(=C(/O)c3ccc4c(c3)CC(C)O4)C(=O)C(=O)N2CCCn2ccnc2)cc1` (stereo not given), the “activity change, negative = growth inhibition” value was -13.3%. `CCOc1ccc(S(=O)(=O)c2cn(Cc3ccccc3)c3ccc(OCC)cc3c2=O)cc1`: the Potency is 13 µM (active). For the molecule `Cc1ccc(-c2cc(C(=O)Oc3ccccc3Cl)no2)cc1C`, the “activity change, negative = growth inhibition” value was -4.37%. Still for that read-out and setting: under `COc1cc(OC)c2c(c1Cl)OC1(C2=O)C(O)=CC(=O)CC1C` (stereo not given) stands -20.9%. As to `N#CC1(NC(=O)COC(=O)CCN=C2NS(=O)(=O)c3ccccc32)CCCCC1`, the “activity change, negative = growth inhibition” value was 12.3%.

`CS(=O)(=O)N1CCN(C(=O)c2cc3ccccc3oc2=O)CC1`: the “activity change, negative = growth inhibition” value was 1.63%. On to `COc1ccccc1-n1ccnc(SCC(=O)NC2CCCCC2)c1=O`, for which the “activity change, negative = growth inhibition” value was -22.8%. Same read-out and setting: under `CCn1ccnc1CN(C)C(=O)c1cc(COc2ccc(-n3cncn3)cc2)on1` stands -21.3%. With `CCCCn1c(N)c(N(CCC(C)C)C(=O)CC2OC(=O)c3ccccc32)c(=O)[nH]c1=O` (stereo not given), the “activity change, negative = growth inhibition” value is -12.2%. On the same count and under the same terms, the same measure for `CCN1CCN(c2ccc(S(=O)(=O)N3CCCCC3)cc2NC(=O)c2cccc(NC(C)=O)c2)CC1`: -7.38%; for `CC(=O)c1ccc(N2CCN(c3nc4c(S(=O)(=O)c5ccccc5)nnn4c4ccc(Cl)cc34)CC2)cc1`: -4.91%. As to `Nc1nonc1-n1nnc(C(=O)N/N=C/c2cc(Br)ccc2O)c1CSC1=NCCS1`, the Potency was 5.8 µM (active). In the case of `COc1ccc(NC(=O)CNC(=O)Cc2ccccc2)cc1OC`, the “activity change, negative = growth inhibition” value is 1.52%. On the same count and under the same terms, the same measure for `Cc1cc(OCC(=O)NC2CCN(C)CC2)ccc1[N+](=O)[O-]`: -5.16%.

For the molecule `CC1(C(=O)NS(=O)(=O)c2ccccc2)CCN1C(=O)c1ccccc1` (stereo not given), the “activity change, negative = growth inhibition” value is 5.22%. On the same count and under the same terms, under `CC(C)N1C(=O)N(c2ccccc2)C(C)(O)CC1(C)C` (stereo not given) stands -17%. Still for that read-out and setting: the same measure for `CCN(CC(=O)Nc1c(F)cccc1F)C(=O)c1ccc(S(=O)(=O)N2CCCCC2)cc1`: -24%; for `COc1ccc(OCC(=O)NCCS(=O)(=O)N2CCN(c3ccc(F)cc3)CC2)cc1`: -11.2%. With `N#Cc1cccc(OC(=O)c2ccc3c(=O)n4c(nc3c2)CCC4)c1`, the “activity change, negative = growth inhibition” value was -29.3%.

On to `Cn1cc(S(=O)(=O)Nc2ccc(Cl)cc2Cl)c(=O)n(C)c1=O`, for which the Potency was 20.6 µM (active). In the case of `CCOC(=O)C1CCCN(C(=O)Cn2ncc3c(C)n(Cc4ccc(F)cc4)c(C)c3c2=O)C1` (stereo not given), the Potency is 14.6 µM (active). As for `COc1ccccc1C(=O)NC(CCSC)C(=O)NNC(=O)c1ccccc1C` (stereo not given), the “activity change, negative = growth inhibition” value is 7.15%. Same read-out and setting: under `O=C(Nc1ccc(S(=O)(=O)Nc2nccs2)cc1)c1cccc(S(=O)(=O)N2CCOCC2)c1` stands -2.77%; under `Oc1c(C(c2ccc(F)cc2)N2CCN(Cc3ccccc3)CC2)sc2nc(-c3ccco3)nn12` (stereo not given), -26.3%; under `CN(C(=O)CN1C(=O)CCSc2ccc(S(=O)(=O)N3CCCC3)cc21)c1ccccc1`, -2.65%. For `Cc1c(C(=O)NCC2CCCN(C)C2)cnn1-c1nccc(-c2ccco2)n1` (stereo not given), the “activity change, negative = growth inhibition” value is -5.64%.
